Experimental data as given in PMC4336329 (PLoS ONE, 2015).
Among all 310,000 compounds or so, about 14,000 (4.5%) showed an effect of 50% or more. The effect is printed as a negative number. The sample holds strong results, similar compounds and a random draw of the others, so the mix is not that of the screen.

target: human ether-à-go-go-related gene (hERG) potassium channel (human, UniProt Q12809); experiment: primary screen, population patch clamp on CHO cells stably expressing hERG; higher = less effect of the substance
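Also: peak tail current of the secondary pulse compared with the same well before compound.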

Chain of human ether-à-go-go-related gene (hERG) potassium channel (Q12809 whole entry, looked up): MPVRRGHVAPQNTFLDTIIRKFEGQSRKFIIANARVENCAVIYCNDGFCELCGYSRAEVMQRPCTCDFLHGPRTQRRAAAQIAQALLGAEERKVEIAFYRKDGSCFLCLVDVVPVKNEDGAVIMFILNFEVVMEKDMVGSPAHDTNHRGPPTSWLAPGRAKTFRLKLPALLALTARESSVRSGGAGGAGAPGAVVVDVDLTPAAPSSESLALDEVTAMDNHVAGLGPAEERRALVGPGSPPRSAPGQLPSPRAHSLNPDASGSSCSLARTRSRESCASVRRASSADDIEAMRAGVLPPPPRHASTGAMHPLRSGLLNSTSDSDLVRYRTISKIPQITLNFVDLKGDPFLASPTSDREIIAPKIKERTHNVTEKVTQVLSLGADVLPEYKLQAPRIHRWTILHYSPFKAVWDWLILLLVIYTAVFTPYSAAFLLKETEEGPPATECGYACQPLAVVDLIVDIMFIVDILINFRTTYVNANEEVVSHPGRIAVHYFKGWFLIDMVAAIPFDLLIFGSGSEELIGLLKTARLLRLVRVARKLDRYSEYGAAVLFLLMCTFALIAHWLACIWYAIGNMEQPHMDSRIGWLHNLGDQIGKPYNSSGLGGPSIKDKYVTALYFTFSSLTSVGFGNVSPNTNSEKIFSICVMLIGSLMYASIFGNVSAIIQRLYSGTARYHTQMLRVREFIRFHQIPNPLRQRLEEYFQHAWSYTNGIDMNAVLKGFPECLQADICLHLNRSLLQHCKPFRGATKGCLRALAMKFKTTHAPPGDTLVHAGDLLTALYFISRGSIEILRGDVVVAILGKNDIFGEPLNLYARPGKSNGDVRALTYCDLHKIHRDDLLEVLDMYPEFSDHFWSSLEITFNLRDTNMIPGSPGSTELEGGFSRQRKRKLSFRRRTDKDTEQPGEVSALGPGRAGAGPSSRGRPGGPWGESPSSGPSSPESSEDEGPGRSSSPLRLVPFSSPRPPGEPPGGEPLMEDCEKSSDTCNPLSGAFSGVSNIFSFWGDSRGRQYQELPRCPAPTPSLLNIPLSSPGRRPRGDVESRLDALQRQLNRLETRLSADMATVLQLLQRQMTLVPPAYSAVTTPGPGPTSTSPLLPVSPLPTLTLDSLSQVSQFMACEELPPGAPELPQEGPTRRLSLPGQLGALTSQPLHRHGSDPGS

| SMILES | hERG current change (%, negative = inhibition) at 10uM [%] |
| --- | --- |
| COc1ccc(C)cc1S(=O)(=O)N(C)CC(=O)N1CCN(C)CC1 | 2.65 |
| CC(C)(C)SCCNC(=O)c1ccc(CN2CCc3ccccc3C2)cc1 | -35.1 |
| COc1ccc(-n2nnnc2SC(C)C(N)=O)cc1 (stereo not drawn) | 8.68 |
| Cc1ccc2c(c1)N(CCC(=O)NCCCN1CCCC1)C(=O)CO2 | 12.7 |
| O=C(NCCCn1ccnc1)c1ccc(-c2ccccc2)cc1 | -21.6 |
| Cc1ccccc1N1CCN(C2CCCN(C(=O)c3snnc3C)C2)CC1 (stereo not drawn) | 5.72 |
| COc1ccc(SC[C@H](Cc2ccccc2)N2CC[C@@H](NC(=O)OCc3ccccc3)CCC2=O)cc1 | -10.2 |
| COc1cc(/C=N/n2c(C)nc3ccccc3c2=O)ccc1O | 4.55 |
| CCOc1ccc(-n2c(-c3ccc(OC)cc3)c[n+]3c2CCCCC3)cc1.[Br-] | -76 |
| OCCOCCNc1ncnc2c1c(-c1ccccc1)cn2-c1ccccc1 | -50.6 |
| COc1ccc(-n2c(-c3cccc(OC)c3)nc(=S)c3c2CCCC3)cc1 | 8.47 |
| COc1cc(NC(N)=S)c(OC)cc1Cl | 6.66 |
| O=c1[nH]nc(C(F)(F)F)c2nnn(Cc3ccccc3Cl)c12 | 14.1 |
| CCN(CC)CCNC(=O)C(=O)Nc1ccc2c(c1)N(S(=O)(=O)c1cccs1)CCC2 | -78.2 |
| Cc1ccc(C(=O)NCCN2CCOCC2)cc1 | 12 |
| S=c1[nH]nc(-c2ccc(Cl)cc2Cl)n1-c1ccc2c(c1)OCCO2 | 6.46 |
| COc1ccc(OC)c2sc(N(CCCN(C)C)C(=O)CCS(=O)(=O)c3ccccc3)nc12.Cl | -70.5 |
| Cc1c(Cl)cccc1NC(=S)NCCc1ccccn1 | 9.25 |
| CSCCC(=O)N1CCCC(CNC(=O)c2ccc(-c3ccccc3)cc2)C1 (stereo not drawn) | -73.2 |
| O=C(CSc1nc2ccsc2c(=O)n1CC1CCC(C(=O)O)CC1)c1ccc(Cl)cc1 (stereo not drawn) | 33.9 |
| COc1ccc2[nH]c3c(=O)n(CCc4ccccc4)cnc3c2c1 | -6.62 |
| CS(=O)(=O)Nc1ccccc1C(=O)NCC1(N2CCCCC2)CCCCC1 | -8.32 |
| Nc1c(C(=O)CCC(=O)O)oc2ccc(Cl)cc12 | -9.4 |
| CCN(CC)CCn1c2c(c(SCC(=O)Nc3cc(C)on3)nc1=O)CCCC2 | -25 |
| Cc1ccc(CCN2CC(C(=O)O)CC2=O)cc1 (stereo not drawn) | -0.636 |
| O=C(Cc1noc2ccccc12)Nc1ccccn1 | 6.57 |
| COc1cc(/C=C(/NC(=O)c2ccccc2)C(=O)N2CCN(C)CC2)c([N+](=O)[O-])cc1OC | 9.52 |
